Assay results taken from PubChem BioAssay AID588579 (National Center for Advancing Translational Sciences (NCATS), 2011).
Where “and” joins values, the source holds several entries; their conditions need not be identical. Identical values can stand only once. Among all 400,000 compounds or so, about 2,200 (0.55%) were called active. Where a call stands in place of a potency, no number is given. Another 1% or so got no clear call; they are omitted. Calls come from the whole dose curve; as a rule, active = well fitted inhibition curve with a large enough effect; inconclusive = small, poorly fitted or top-dose-only effect, or another doubt; inactive = no such curve, though single readings can be large or run the other way. The sample as a whole holds a higher share of actives than the screen did.

The compounds below were run against DNA polymerase kappa (Homo sapiens) (UniProt Q9UBT6) (assay: qHTS for Inhibitors of Polymerase Kappa). Conditions: purified Pol kappa, fluorescent DNA synthesis assay, 10 min; series mostly up to 107 µM.
In short: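 Enzyme at 10 nM met test compounds for 15 min at room temperature. Substrate addition (50 nM final) began the reaction, which was monitored by fluorescence at 0 and 10 min.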
Potency is the fitted concentration of half-maximal effect.

Chain of DNA polymerase kappa (Homo sapiens) (Q9UBT6 whole entry, looked up): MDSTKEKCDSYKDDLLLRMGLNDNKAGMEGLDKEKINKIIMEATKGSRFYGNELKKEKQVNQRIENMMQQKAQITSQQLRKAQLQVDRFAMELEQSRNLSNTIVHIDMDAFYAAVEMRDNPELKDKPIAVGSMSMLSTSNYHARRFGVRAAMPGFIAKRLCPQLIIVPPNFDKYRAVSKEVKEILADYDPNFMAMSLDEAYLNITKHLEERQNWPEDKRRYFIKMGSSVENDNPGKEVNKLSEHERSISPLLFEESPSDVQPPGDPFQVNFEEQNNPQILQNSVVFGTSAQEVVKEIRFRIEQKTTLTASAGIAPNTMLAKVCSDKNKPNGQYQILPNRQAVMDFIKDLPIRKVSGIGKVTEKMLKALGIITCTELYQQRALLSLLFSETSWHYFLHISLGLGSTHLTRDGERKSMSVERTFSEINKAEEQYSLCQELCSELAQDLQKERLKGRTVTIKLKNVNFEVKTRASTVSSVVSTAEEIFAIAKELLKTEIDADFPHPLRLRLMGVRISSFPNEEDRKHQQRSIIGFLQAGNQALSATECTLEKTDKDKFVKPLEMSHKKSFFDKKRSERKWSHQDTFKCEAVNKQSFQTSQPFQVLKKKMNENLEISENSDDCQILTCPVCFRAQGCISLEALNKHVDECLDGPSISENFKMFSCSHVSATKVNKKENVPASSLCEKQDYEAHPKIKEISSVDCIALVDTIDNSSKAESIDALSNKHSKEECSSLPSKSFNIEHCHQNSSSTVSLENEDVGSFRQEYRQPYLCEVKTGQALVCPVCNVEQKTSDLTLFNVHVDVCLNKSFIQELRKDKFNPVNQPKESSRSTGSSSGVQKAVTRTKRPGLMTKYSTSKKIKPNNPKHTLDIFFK

Compound	Potency	activity, negative = inhibition
CN(Cc1ccccc1)c1ccc(/C=C/c2ccnc3ccccc23)cc1	inactive	
Cc1ccc(C(=O)O)cc1-c1ccc(/C=C2\SC(=O)N(CC(=O)Nc3ccc4c(c3)OCO4)C2=O)o1	28.2 µM (active)	
COc1ccc(CNc2ncnc3ccc(-c4cccnc4)cc23)c(OC)c1	inactive	
O=C1NN(c2ccccc2)C(=O)/C1=C/c1ccc(-c2cccc(C(=O)O)c2)o1	44.7 µM (active)	
COc1ccc(-c2ccnc(SCC(=O)N3CCOCC3)n2)cc1	inactive	
O=C(Nc1cc(Cl)ccc1N1CCOCC1)c1ccc(N2CCCC2=O)cc1	inactive	
O=c1c(-c2ccc(F)cc2)nc2cnc(N3CCOCC3)nc2n1-c1ccccc1	inactive	
C=CCOC(=O)C(=C)C	inactive	
CO/N=C(\C(=O)N[C@@H]1C(=O)N2C(C(=O)O)=C(COC(C)=O)CS[C@H]12)c1csc(N)n1 (stereo in doubt)	35.5 µM (active) and 79.4 µM (active) and 39.8 µM (active)	
N#Cc1ccc[n+](CC(=O)c2ccc(O)c(O)c2)c1	0.891 µM (active)	
CN(Cc1ccco1)c1ncncc1-c1ccoc1	inactive	
O=C1/C(=C\c2ccc([N+](=O)[O-])cc2)CS(=O)(=O)C/C1=C/c1ccc([N+](=O)[O-])cc1	79.4 µM (active)	
O=[N+]([O-])c1cccc(/C([O-])=C(/C(=S)Nc2ccccc2F)[n+]2ccccc2)c1	inactive	
Clc1cccc[n+]1CCCC[n+]1ccccc1Cl	inactive	
NC(=O)[C@H]1CC2(CC(c3cccc(NC(=O)[C@H]4CCC(=O)N4)c3)=NO2)CN1C(=O)c1ccccc1C(=O)c1ccccc1 (stereo not given in full)	inactive	
CCCCC/C=C\CC1OC1CCCCCCCC(=O)O (stereo not given)		-0.735% [at 19.4 µM] (inactive)
COc1ccc(-n2c(SCC(=O)NCc3ccco3)nnc2-c2c[nH]c3ccccc23)cc1	inactive	
COc1ccc2[nH]c3c(C)c4cc[n+](C)cc4c(C)c3c2c1	2.38 µM (active) and 11.2 µM (active)	
Nc1nc(N)c(N=O)c(N)n1	inactive	
O=C(COC(=O)c1cc(S(=O)(=O)N2CCOCC2)ccc1Cl)NCCc1ccccc1	inactive	
COc1ccc(CC(=O)Nc2sc(Cc3ccccc3)c(C)c2C(N)=O)cc1	inactive	
Cc1cccc(NC(=O)CSc2nc(-c3ccco3)cc(C(F)(F)F)n2)c1C	inactive	

Compound	Potency	activity, negative = inhibition
O=C1C(c2[nH]c3ccccc3c2O)=Nc2ccccc21		-10.8% [at 19.4 µM] (inactive)
C[C@H]1CCC[C@@]2(C)CCCC[C@]12O	inactive	
CC(=O)OCC(=O)C1CCC2C3CCC4=CC(=O)CC[C@@]4(C)C3CC[C@]12C (stereo not given in full)	inactive	
O=c1c(-c2ccc(F)cc2)nc2cnc(N3CCNCC3)nc2n1Cc1cccs1	inactive	
Cn1c(=O)c2ccccc2n(CC(=O)Nc2ccc3c(c2)OCCO3)c1=O	inactive	
COc1ccccc1CNc1nc(-c2c(C)noc2C)nc2ccccc12	inactive	
CN=C1S/C(=C\c2c(OC)cc(OC)cc2OC)C(=O)N1C	inactive	
COc1ccc(Nc2cc(C(=O)NCCCN(C)c3ccccc3)c3ccccc3n2)c(OC)c1	inactive	
O=C(c1ccc(NS(=O)(=O)c2ccc3[nH]c(=O)[nH]c3c2)cc1)N1CCCCC1	inactive	
N#Cc1ccc[n+](CC(=O)c2ccc(F)cc2)c1	inactive	
O=C(CSC(=S)N1CCOCC1)c1cc(Br)cc(Br)c1O	79.4 µM (active)	
Cc1cccc(CNc2ccnc(-c3cccnc3)n2)c1	inactive	
COc1ccc(C(=O)N2CCC3(CC2)CCN(c2ccccn2)CC3)cc1	inactive	
COc1ccc(-c2oc3ncnc(NCCCO)c3c2-c2ccc(OC)cc2)cc1	inactive	
Fc1ccc(Cl)cc1-c1nc(Nc2ccncc2)c2nccnc2n1	inactive	
Clc1ccccc1CSc1nncn2c1cc1occc12	inactive	
CN1C(=O)/C(=C/c2ccco2)SC1=Nc1cccc(C(=O)O)c1	20 µM (active)	
O=c1c(-c2cccs2)nc2cnc(Oc3ccccc3)nc2n1-c1ccccc1	inactive	
Oc1cc(O)c2c(c1)OC(c1ccc(O)c(O)c1)C(O)C2 (stereo not given)	3.16 µM (active)	
O=C(Nc1cccc(F)c1)N1CCC2(CC1)CCN(S(=O)(=O)c1ccccc1)CC2	inactive	
COc1ccc(OC)c(NC(=O)/C=C/c2ccc(C)o2)c1	inactive	
COc1ccccc1-n1c(-c2cc(-c3ccco3)[nH]n2)n[nH]c1=S	17.8 µM (active)	

Compound	Potency	activity, negative = inhibition
CCOc1ccc(CNC(=O)c2cc(-c3ccc(Cl)s3)nc3ccccc23)cc1	inactive	
CC(C)[C@@H]1NC(=O)[C@H](Cc2ccccc2)NC(=O)[C@@H](CC(=O)O)NC(=O)CNC(=O)[C@H](CCCNC(=N)N)NC1=O		4% [at 19.4 µM] (inactive)
COc1cc(/C=C/C(=O)OCC(=O)Nc2cccc(Oc3ccccc3)c2)ccc1O	inactive	
H-EHIPA-OH	inactive	
COC(=O)N1CCC2(CCCN(c3ccncc3)C2)CC1	inactive	
CCC(C)Cn1c(O)cc2nn(-c3nc4ccccc4s3)c(=O)c-2c1C (stereo not given)	25.1 µM (active)	
FC(F)(F)c1ccccc1-c1cc(NCc2ccccc2)ncn1	inactive	
CN(CCOc1ccccc1)C(=O)c1cc(-c2ccco2)nc2ccccc12	79.4 µM (active)	
CCN1CCN(C(=O)C2CCN(S(=O)(=O)c3cc(Cl)ccc3Cl)CC2)CC1	inactive	
COc1ccccc1CNc1ncncc1-c1cccnc1	inactive	
C=C1c2c(Cl)ccc(O)c2C(O)=C2C(=O)[C@]3(O)C(O)=C(C(N)=O)C(=O)[C@@H](N(C)C)[C@@H]3[C@@H](O)C12 (stereo not given in full)	3.98 µM (active)	
CCN(CC)Cc1nc2sc(C)c(C)c2c(=O)[nH]1	inactive	
O=C(Nc1cccc(F)c1)N1CC2(CCN(C(=O)c3cnccn3)CC2)C1	inactive	
Cc1csc(-c2nc3ccccc3n2C)n1		-4.55% [at 19.4 µM] (inactive)
Clc1ccccc1CSc1nnc(-c2ccco2)c(-c2ccco2)n1	35.5 µM (active)	
O=[N+]([O-])c1ccc(/C=C/c2ccc3cccnc3c2)cc1	inactive	
COc1cccc(NC(=O)COC(=O)c2ccc3ccccc3n2)c1	inactive	
Oc1ccc(-c2c(-c3ccccc3)nn3c(C(F)(F)F)cc(C(F)(F)F)nc23)cc1		-10.8% [at 12 µM] (inactive)
Nc1ccc2nc3c(=O)[nH]c(=S)[nH]c3nc2c1	2.24 µM (active)	
N#C/C(=C\c1ccc(O)c(O)c1)C(N)=O	10 µM (active)	
COc1c(O)cc2oc(-c3ccc(O)c(O)c3)cc(=O)c2c1O	5.01 µM (active) and 752 nM (active)	
COc1ccc(C2(C#N)CCC(C(=O)O)CC2)cc1OC1CCCC1 (stereo not given)		1.33% [at 19.4 µM] (inactive)

Compound	Potency	activity, negative = inhibition
O=C1CCC[C@@H]2C[C@@]3(C[C@@H]4CCN1[C@H]24)Nc1ccccc1NC3=NCc1ccccc1	inactive	
CC1(C)N=C(SCc2ccccc2Cl)c2ccccc2N1	inactive	
OCC(CO)NC1C[C@](O)(CO)[C@@H](O)[C@H](O)[C@H]1O (stereo not given in full)	inactive	
COC(=O)c1ccc2c(c1)N(CC(=O)Nc1ccc(C)c(C)c1)C(=O)c1ccccc1S2	inactive	
NNc1nnc(NN)c2ccccc12		2.28% [at 19.4 µM] (inactive)
CCOc1ccc(NC(=O)Cn2c(C)ccc(C#N)c2=O)cc1	inactive	
COc1ccc(CNc2ncncc2-c2ccccc2OC)c(OC)c1	inactive	
Cc1c(CC(=O)N2CCN(C(=O)C3COc4ccccc4O3)CC2)c(=O)oc2c(O)c(O)ccc12 (stereo not given)	7.08 µM (active)	
CC(=O)c1cccc(Nc2ccc3cc(S(=O)(=O)N4CCC(C)CC4)ccc3n2)c1	inactive	
CCOc1ccc(C(=O)N2CCN(CCc3ccccn3)CC2)cc1	inactive	
NC(=O)Nc1ccc(/C=C/c2ccnc3ccccc23)cc1	inactive	
CCCC[C@H]1C(=O)N(c2ccccc2)N(c2ccc(O)cc2)C1=O		-4.08% [at 19.4 µM] (inactive)
O=C(Nc1nc(-c2ccco2)c(-c2ccco2)s1)c1ccco1	79.4 µM (active)	
Cc1nn2c3cc(N4CCOCC4)ccc3nc2c2ccccc12	inactive	
Cn1cccc1C(=O)N1CCC2(CC1)CN(c1cccc(-c3ccccc3)c1)C2	inactive	
Nc1nc2c(ncn2[C@@H]2O[C@H](COP(=O)(O)OP(=O)(O)OP(=O)(O)O)[C@@H](O)C2O)c(=O)[nH]1 (stereo not given in full)		-4.75% [at 19.4 µM] (inactive)
CC[C@]1([C@H]2O[C@@H]([C@@H]3O[C@](O)(CO)[C@@H](C)C[C@H]3C)C[C@H]2C)CC[C@@H]([C@]2(C)CC[C@@]3(C[C@@H](O)[C@@H](C)[C@@H]([C@H](C)[C@H](OC)[C@H](C)C(=O)O)O3)O2)O1		-5.79% [at 19.4 µM] (inactive)
Cc1ccc(Cn2cnc3c(cnn3C(C)(C)C)c2=O)c(F)c1	inactive	
C=C[C@](C)(O)CCC1C(=C)CCC2[C@@](C)(CO)CCC[C@@]12C (stereo not given in full)	inactive	
